Measurements published in ChEMBL document CHEMBL4513216, “Probing the Open Global Health Chemical Diversity Library for Multistage-Active Starting Points for Next-Generation Antimalarials” (ACS Infect Dis, 2020).
Out of some 69,000 compounds screened, about 8,600 (12%) showed an effect of 50% or more. The entries come from a sample that favours strong results as a whole.

The compounds below were run on Plasmodium berghei (assay: Screen against P. berghei liver stage (PbLuc), transformed with Luciferase, at 10uM). Details: tested at 10 uM.
Assay type: functional, HepG2

Structure (SMILES) | INHIBITION
CNc1ncc(CN(C)c2ncnc3onc(C)c23)cn1 | 62.9%
CC(C)N1CC2(CCC1=O)CCN(c1ccnc3ccccc13)CC2 | 20.5%
CC(C)c1ccc(CNC(C)c2ccc(S(C)(=O)=O)cc2)cc1 (configuration not stated) | 6.39%
CCC(CNC(=O)c1ccccc1Br)N1CCc2ccccc2C1 (configuration not stated) | 56.4%
c1cncc(CN2CCO[C@@H]3CN(Cc4ccoc4)CC[C@@H]3C2)c1 | 50.9%
Cc1nn(C)c(C)c1C1COCCN1C(=O)CC(C)(C)C (configuration not stated) | 62.2%
Cc1ccc(C)c(OCCN2CCC(N3CCNC3=O)CC2)c1 | 38.1%
CCOc1cc(NC(=O)N2CCOC3(CCC3)C2)ccc1C | 2.45%
CCOc1ccc(-n2nnc(C(=O)O)c2-c2ccccn2)cc1 | -31.6%
CCc1nc(C)c(C(=O)N(C)Cc2cnc3ccccn23)o1 | 10.6%
CC1CN(Cc2cccc(CNC3CCCC3)c2)CCO1 (configuration not stated) | 37.4%
COc1ccc2c(c1)OCC(C(=O)NCc1ncc3c(n1)CCC3)C2 (configuration not stated) | -9.39%
CC(C)NC(=O)[C@H]1C[C@@H]2[C@@H](C1)OCCN2Cc1nccs1 | 16.9%
N#Cc1cccc(CN2CCCC2Cn2cncn2)c1 (configuration not stated) | 7.18%
C=Cn1ncc(CN2C[C@@H]3C[C@@H](O)CN3C[C@H]2Cc2ccccc2)c1C | 13%
O=C(O)C1CCCN(C(=O)CCn2ccc3c(Br)cccc32)C1 (configuration not stated) | 34.2%
CCN(CC)c1ccc(CNS(=O)(=O)C2CCOCC2)cc1F | 62.9%
Cc1ccnc(NCCSc2nccn2C)n1 | 65.6%
CC(C)(C)n1ncc2c1CCCC2NCc1cccc(C(N)=O)c1 (configuration not stated) | -8.4%
COc1cc(N2C[C@@H]3COC[C@]3(COCc3cccc(C)n3)C2)ncn1 | 63.7%
Cc1cc(C)n(CC(=O)N2CCCCC2CCc2cccs2)c(=O)n1 (configuration not stated) | 31.2%
COCC(=O)N1CCC(c2cccc(Cc3ccc(F)cc3)n2)CC1 | 54%
CC(C)NC(=O)Nc1ccc(CS(C)(=O)=O)cc1 | 28.3%
CO[C@H]1CN(S(=O)(=O)c2ccc(C)cc2)C[C@@]12CCCO2 | 16.5%

Structure (SMILES) | INHIBITION
CCc1nc(C2CCCN2Cc2nc(Cc3ccccc3)no2)no1 (configuration not stated) | 31.3%
CC(C)C(C)NC(=O)Nc1ccc(CS(C)(=O)=O)cc1 (configuration not stated) | 3.16%
CN(Cc1ccncc1)C1CC2(CCN(c3ncccn3)CC2)C1 | 58.7%
Cc1cc(SCC(N)=O)nc(-c2ccc(F)cc2)n1 | -6.18%
Cc1nc2cc(-c3nccn3C)nn2c(N2CCCC(CO)C2)c1C (configuration not stated) | -15.9%
CC(C)NC(=O)C1CN(C(=O)Nc2ccccc2)CC12CCOCC2 (configuration not stated) | 17.6%
CN1CCCCC1C(=O)N1CCN(c2ccccc2C#N)CC1 (configuration not stated) | 39.6%
CCC1=N[C@@]2(CC[C@@H]3CN(Cc4ccccc4C)C[C@@H]32)C(=O)N1C | 46.6%
Cc1cnn(CC2CCCCN2C(=O)Cc2c(C)nn(C)c2C)c1 (configuration not stated) | 7.08%
Cc1ccoc1C1=NNC(=CN2CCn3c(C)nnc3C2)O1 | -21.7%
CC(C)c1nnc(NC(=O)C2CSCN2C(=O)C2CCC2)s1 (configuration not stated) | 61.2%
CN(C)Cc1cncc2c1CCN(Cc1ccoc1)C2 | 24.9%
Cc1noc(C(C)N2CCN(Cc3nc(C)c(C)o3)CC2)n1 (configuration not stated) | -2.143%
O=C(N1CCCCC1)N1CCCC1c1nnc2n1CCNC2 (configuration not stated) | 36.6%
O=C(NCC(O)c1ccc(F)cc1F)c1ccccc1F (configuration not stated) | -57.9%
CN(C)C(=O)N1CCC2(CC1)CCN(Cc1ccccn1)C2=O | 20.5%
Cc1ccc2nc(C)c(C)c(C(=O)N[C@H]3COC[C@@H]3N3CCCC3)c2c1 | 59.1%
CC(C)(C)NC(=O)C1CSCN1S(=O)(=O)c1ccccc1F (configuration not stated) | 32.7%
NC(=O)c1ccc(OCCCN2C[C@H](C3CC3)[C@@H](N)C2)cc1 | -13.4%
Cc1cc(C)cc(NC(=O)Nc2c(O)c3ccccc3oc2=O)c1 | 59.8%
Cc1oncc1C(=O)N1CC[C@H]2[C@H](C[C@@H](CN(C)C)N2CC2CC2)C1 | 33.5%
O=C(Nc1ccccc1)N1CCC2(CC(=O)N(c3ccsc3)C2)C1 (configuration not stated) | -12.2%
CN1CCCNC(=O)C12CCN(C(=O)c1ccc3[nH]cnc3c1)CC2 | 20.2%
CS(=O)(=O)NCc1cn2c(n1)CN(Cc1cccnc1)CC2 | -12.2%

Structure (SMILES) | INHIBITION
CC(C)N1CCC(C(=O)N(C)C(C)c2ccon2)CC1 (configuration not stated) | 1.94%
NC(=O)CCC1CCCN(c2ccc3ccc(F)cc3n2)C1 (configuration not stated) | -65.4%
CCCNC(=O)c1cc2c(s1)CCN2C(=O)CN(C)C | -25.2%
CCCN1CCc2nc(N3CCOCC3)nc(NC(C)C)c2C1 | 69.3%
CCc1nnc(CN(C)c2nc(C3CCCC3)nc3c2cnn3C)o1 | 1.81%
CC(=O)Nc1nc(CN2CCCC2Cn2cncn2)cs1 (configuration not stated) | 61.3%
CN(CCN1CCN(c2ccccc2)CC1)C(=O)Nc1ccccn1 | 45.4%
c1ccc(OCCN2CCC(n3cncn3)CC2)cc1 | 37.4%
Cc1csc(CNC(=O)CCCc2cccs2)n1 | 3.48%
CCN(C)CC(C)Cn1cnc(-c2ccccc2)c1C (configuration not stated) | -107%
Cn1cc(CN2CCC[C@]3(C[C@H](Oc4ccccn4)CO3)C2)cn1 | 46.4%
CNS(=O)(=O)c1ccc(C(=O)Nc2ccc3c(c2)C(=O)NC3)cc1 | -5.26%
Cc1nc(C)c(C(=O)N2CCc3c(C)cccc32)o1 | 5.91%
CC(=O)N1CCc2nnc(C3CCCCN3CC3CCCCC3)n2CC1 (configuration not stated) | 42.4%
CCC1CCCCN1CCNC(=O)N1CCN(Cc2ccon2)CC1 (configuration not stated) | 50.8%
CCOc1cccc(C(=O)N(CCC#N)Cc2ccccn2)c1 | 51.7%
Cc1cccc(CN2CCc3onc(Cn4cccc4)c3C2)n1 | 31.5%
O=C(NCC1CC1)C1CN(Cc2cccs2)Cc2ccnn2C1 (configuration not stated) | -19.1%
CCS(=O)(=O)NCC(=O)Nc1cc(CC(C)(C)C)n[nH]1 | -10.7%
O=C(Cc1ccccc1F)N1CCN(Cc2noc(C3CC3)n2)CC1 | 52.3%
Cc1ncc2c(c1CNC(=O)C1(C)CC1)CCNC2 | 14.6%
O=c1[nH]c2nc(NC3CC3)ncc2c(=O)n1-c1ccc(F)cc1 | 13.8%
COCc1ccccc1CNc1nnc(C)c(C)c1C#N | 22.9%
c1ccc(OCCN2CCN(c3ncnc4[nH]ccc34)CC2)cc1 | 35.1%

Structure (SMILES) | INHIBITION
Cc1cc(-c2nn(C)c(Cl)c2CN2CCOC(C(=O)O)C2)no1 (configuration not stated) | 17.6%
Cc1ccnc(OCC(=O)N2CCN(c3ncccn3)CC2)n1 | -17.8%
Cc1nnc(CN(C)C2CCCN(Cc3noc(C4CC4)n3)C2)o1 (configuration not stated) | 27.8%
COc1cccc(C(=O)NS(=O)(=O)c2cccc(C#N)c2)c1 | 38.8%
CCn1cc(C(=O)NCCc2nc(-c3ccc(C)cc3)n[nH]2)c(C)n1 | 12.8%
CC(C)c1nc(COc2cccc3c2NC(=O)CO3)cs1 | 79.1%
Cc1cnc2c(c1NCc1ccc3c(c1)OCO3)c(=O)n(C)c(=O)n2C | 73.3%
CCCOc1cc(CNC(=O)Nc2ccc(C)cc2)ccn1 | -14.5%
CC(C)OCCC(=O)NCC(O)c1c(Cl)cccc1Cl (configuration not stated) | 17.8%
CCCc1nc(C(C)(C)NC(=O)C2CC(=O)N(CC(C)C)C2)no1 (configuration not stated) | -5.25%
O=C1COC2(CCN(Cc3ccncc3)CC2)CN1c1ccccc1 | -27.4%
Cc1nnnn1-c1cc(NCc2cccc(C#N)c2)ccc1F | 31%
COc1ccccc1OCCNC(=O)CN1CCN(C)CC1C (configuration not stated) | 16.657%
Cc1nn(C)c2c(NCc3cccnc3)nc(C3CC3)nc12 | 35.1%
CN(C)C(CNC(=O)c1nc(N2CCCC2)ncc1Cl)c1ccco1 (configuration not stated) | 26%
Cc1nn(C)c(C)c1C1CCCN1CC(=O)NC(C1CC1)C1CC1 (configuration not stated) | 25.7%
CC(C)S(=O)(=O)C(C)C(=O)NCc1ccccc1OCc1ccccc1 (configuration not stated) | 42.5%
CCc1c(C(=O)N2CCN(CC(N)=O)CC2)cnn1C(C)(C)C | 53.8%
Cc1cc(C(=O)NCc2cnn(C)c2C)nc(N2CCCCCC2)n1 | -7.53%
CNC(=O)c1ccc(C(=O)N2CCCC(n3ccnc3)C2)cn1 (configuration not stated) | 18.2%
CCc1noc(C(C)N2CCN(c3ccc(C#N)cc3F)CC2)n1 (configuration not stated) | -17.4%
CC(=O)N(C)Cc1ccccc1NCc1c(C)cccc1C | 50.2%
CCCC(C)NCc1cccnc1N1CCN(c2ccccn2)CC1 (configuration not stated) | 50.7%
O=C1C(NS(=O)(=O)c2ccc(F)c(F)c2)CCN1Cc1ccccc1 (configuration not stated) | 21.5%

Structure (SMILES) | INHIBITION
COC(=O)c1cccc(C(=O)N2CCN(c3ccccc3F)CC2)n1 | 30%
O=c1c(S(=O)(=O)N2CCCC2)cccn1Cc1ccccc1Cl | 29.6%
Cc1ncsc1CCNC(=O)Cn1nc(C)n(Cc2ccccc2)c1=O | -171%
COCC1CN(C(=O)c2cccn2C)Cc2c1cnn2CC1CC1 (configuration not stated) | 31.7%
CN(C)[C@@H]1CN(C(=O)CCc2ccccc2)[C@@H]2CCCO[C@H]12 | 8.66%
CNC(=O)c1cccnc1Oc1ccccc1 | 9.89%
COc1cccc(CNc2cnn(C)c(=O)c2Cl)c1 | 49.6%
O=C(C1CC1)N1CCN(Cc2coc(-c3ccc(Cl)cc3)n2)CC1 | 76.1%
O=C(NCCCN1CCOCC1)c1cc(-c2ccccc2)[nH]n1 | -14.3%
Cc1cc(C[C@@H]2COC[C@H]2NCc2ccc(C(F)(F)F)cc2)on1 | 31.6%
O=C(c1cc(C2CC2)on1)N1CCC(Oc2ncccc2Br)CC1 | 44.2%
Cn1cc(NC(=O)N2CCC(Cc3ccccc3)CC2)ccc1=O | 20.45%
CO[C@@H]1CC[C@H]2[C@H]1OCCN2S(=O)(=O)C1CC1 | -15.2%
CCc1ocnc1C(=O)N1CCCC1c1noc(C)n1 (configuration not stated) | 5.07%
CC(=O)N1CCCC(c2ccc(Br)cn2)C1 (configuration not stated) | 29.2%
COc1ccc(OC)c(-c2cc(C(=O)NCC3(CO)CC3)n(C)n2)c1 | 6.54%
N[C@H]1CN(C(=O)c2ccc3[nH]c(=O)c(=O)[nH]c3c2)C[C@@H]1c1ccccc1 | 34.1%
c1n[nH]cc1CCCN1CCC(OC2CCCCC2)CC1 | 11.8%
C=C(C)COc1cccc(C(=O)N2CCC3(CC2)CN(C)CCN3C)c1 | 46.1%
CC(C)n1cnc2c1C(C(=O)N(C)C)N(Cc1ccccc1)CC2 (configuration not stated) | 4.61%
CC(C)C(=O)NCCc1nc(-c2ccncc2)n[nH]1 | 28.2%
